Test results taken from PubChem BioAssay (NCI).
The panel holds about 83,000 compounds, 20% with a hit somewhere; the sample as a whole holds those more often.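 Note: values are percent growth. 100 is the growth of untreated cells, values between 100 and 0 indicate rising inhibition; between -100 and 0 indicates cell death.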 A number with no mark means an inactive call. Activity calls are given as the source filed them. The calls were made as follows: active = growth percent below 10; inactive = the rest.

Key:
Assay in all cases: NCI-60 one-dose screen, 48 h (100 = growth as untreated, 0 = no growth, -100 = all killed)
Conditions in all cases: 10 µM unless noted
[1] = system: NCI-H23 lung
[2] = system: NCI-H322M lung
[3] = system: NCI-H460 lung
[4] = system: HOP-92 NSCLC
[5] = system: NCI-H522 lung
[6] = system: A549/ATCC NSCLC
[7] = system: 786-0 renal
[8] = system: COLO 205 colon
[9] = system: DU-145 prostate
[10] = system: K-562 leukemia
[11] = system: MALME-3M melanoma
[12] = system: MDA-MB-231 breast
[13] = system: RXF 393 renal
[14] = system: SF-268 CNS
[15] = system: SF-295 CNS
[16] = system: SF-539 CNS
[17] = system: UACC-257 melanoma
[18] = system: M14 melanoma
[19] = system: HCT-15 colon
[20] = system: HOP-62 NSCLC

| SMILES | growth [1] | growth [2] | growth [3] | growth [4] | growth [5] | growth [6] [%] | growth [7] | growth [8] [%] | growth [9] | growth [10] | growth [11] | growth [12] | growth [13] | growth [14] [%] | growth [15] | growth [16] | growth [17] | growth [18] | growth [19] | growth [20] [%] |
| --- | --- | --- | --- | --- | --- | --- | --- | --- | --- | --- | --- | --- | --- | --- | --- | --- | --- | --- | --- | --- |
| NC(CCl)=NCCC[C@H](N)C(=O)O | 98.3% | 99.5% | 101% | 98.3% | 95.4% | 97.8 | 106% | 104 | 111% | 111% | 146% | 95.8% | 100% | 108 | 81.1% | 103% | 87.6% | 88.9% | 93.7% | – |
| COc1ccc(/C(C#N)=C/c2nc3c(N4CCOCC4)nc(Cl)nc3n2C)cc1OC | 24% | 29.9% | -15.2% (active) | -12.2% (active) | -28.4% (active) | 21.1 | -61.5% (active) | – | 8.07% (active) | 0.867% (active) | 32.7% | 9.29% (active) | -67.5% (active) | 14.5 | -6.46% (active) | -26.5% (active) | 16.2% | -49.1% (active) | -40.8% (active) | – |
| CN(C)/C=C1\SC(=Nc2ccc(Cl)cc2)NC1=O | 103% | 108% | 102% | 102% | 95.8% | 100 | 99.8% | 119 | 108% | 101% | 103% | 92.7% | 100% | 101 | 101% | 96% | 101% | 109% | 103% | – |
| COC(=O)C1(C)COP(=O)(Nc2ccc(OC)cc2)OC1 (stereo unspecified) | 102% | 90.3% | 109% | 109% | 111% | 98 | 99.1% | 109 | 111% | – | 116% | 110% | 113% | 103 | 107% | 104% | 98.7% | 102% | 108% | – |
| COc1cccc2c1C=C1CCCCC3=Cc4c(OC)cccc4OC13O2 | 55.9% | 61.2% | 25.4% | 46.8% | 32.7% | 45.8 | 41.7% | 30.6 | 63.5% | 17.4% | 36.5% | 56.7% | 32.8% | 50.8 | 27.2% | 39.4% | 62.1% | 27.3% | 28.3% | – |
| CCn1c(Cc2ccccc2Nc2c(Cl)cccc2Cl)nnc1SCC(=O)NN1C(=O)/C(=C/c2cccc(OC)c2OC)SC1=S | 98.4% | 99% | 103% | 96.9% | 86.8% | 96.3 | 104% | 112 | 105% | 89.7% | 97.1% | 102% | 112% | 96.1 | 95% | 101% | 101% | 103% | 99.8% | – |
| c1ccc2c(c1)oc1cc3sccc3nc12 | 101% | 99.2% | 104% | 95.1% | 93% | 102 | 96.1% | 109 | 114% | 98.1% | 102% | 101% | 109% | 97.5 | 108% | 98.8% | 104% | 94.7% | 99.5% | – |
| O=c1oc2ccc(Cl)cc2c(=O)n1-c1ccc(F)cc1F | 7.47% (active) | 3.62% (active) | 7.56% (active) | -22.9% (active) | -23% (active) | – | 9.41% (active) | 64.9 | 18.7% | 9.99% (active) | -23.8% (active) | 4.44% (active) | 2.26% (active) | 12.3 | -7.12% (active) | 13.2% | -13.1% (active) | 20.3% | 13.5% | – |
| COC(=O)c1c2c(c(C)[n+]([O-])c1C)C(=O)C(NCc1ccc(Br)cc1)=CC2=O | 11% | – | 3.51% (active) | 78.1% | 42.8% | 18.2 | 48.8% | – | 53.3% | 32% | -70.1% (active) | 4.21% (active) | 41.4% | 16.2 | 19.3% | 8.36% (active) | -52.3% (active) | 4.19% (active) | 7.94% (active) | 31.4 |
| Nc1nonc1-n1nncc1-c1cccnc1 | 102% | – | 111% | 99.8% | 112% | 94.7 | 104% | 114 | 112% | 105% | 96.1% | 111% | 115% | 106 | 98.2% | 102% | 112% | 104% | 101% | 110 |
